For some of these results: Entries with a potency or affinity are not part of this list.
Columns and labels:
Parameters in all cases: scale not given: direction of the effect not stated beside the values
[1] = molecular target: Protein translocase subunit SecA (Escherichia coli (strain K12)) (UniProt P10408); assay: Assay to Identify E. coli SecA ATPase Inhibitors; assay type: functional; conditions: 30 µM
[2] = molecular target: T1, Ubiquitin-activating enzyme e1, putative (Leishmania donovani (strain BPK282A1)) (UniProt E9BSI1); assay: Leishmania donovani Ubiquitin Activating Enzyme (LdE1); assay type: functional; conditions: 30 µM
T1 sequence (whole entry): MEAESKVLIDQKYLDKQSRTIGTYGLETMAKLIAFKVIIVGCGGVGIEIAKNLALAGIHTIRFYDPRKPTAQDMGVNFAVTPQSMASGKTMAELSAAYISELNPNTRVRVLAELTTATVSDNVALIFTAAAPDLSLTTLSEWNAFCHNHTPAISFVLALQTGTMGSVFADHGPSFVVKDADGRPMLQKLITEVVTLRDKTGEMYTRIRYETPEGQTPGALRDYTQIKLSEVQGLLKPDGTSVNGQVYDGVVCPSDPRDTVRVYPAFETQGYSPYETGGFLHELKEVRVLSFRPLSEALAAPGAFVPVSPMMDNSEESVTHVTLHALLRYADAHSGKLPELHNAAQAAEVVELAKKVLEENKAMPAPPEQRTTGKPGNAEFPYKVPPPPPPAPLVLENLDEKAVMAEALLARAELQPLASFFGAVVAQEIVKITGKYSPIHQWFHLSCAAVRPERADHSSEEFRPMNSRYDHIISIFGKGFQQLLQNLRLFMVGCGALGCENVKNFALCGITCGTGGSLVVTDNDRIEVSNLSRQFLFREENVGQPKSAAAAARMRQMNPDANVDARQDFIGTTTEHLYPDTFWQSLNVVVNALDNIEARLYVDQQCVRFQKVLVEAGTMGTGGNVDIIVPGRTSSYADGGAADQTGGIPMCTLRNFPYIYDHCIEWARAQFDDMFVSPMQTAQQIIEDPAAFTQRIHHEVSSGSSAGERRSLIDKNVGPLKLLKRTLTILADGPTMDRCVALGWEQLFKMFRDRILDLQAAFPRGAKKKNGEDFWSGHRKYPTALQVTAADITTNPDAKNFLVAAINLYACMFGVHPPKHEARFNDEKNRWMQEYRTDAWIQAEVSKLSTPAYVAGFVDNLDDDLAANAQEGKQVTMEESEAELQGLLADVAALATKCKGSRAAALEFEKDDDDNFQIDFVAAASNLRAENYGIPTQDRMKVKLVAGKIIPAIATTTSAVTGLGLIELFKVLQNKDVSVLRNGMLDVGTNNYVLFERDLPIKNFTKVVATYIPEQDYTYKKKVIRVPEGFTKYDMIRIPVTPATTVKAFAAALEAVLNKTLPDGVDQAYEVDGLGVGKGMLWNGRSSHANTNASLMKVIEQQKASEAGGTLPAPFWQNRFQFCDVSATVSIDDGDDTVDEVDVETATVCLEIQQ

[3] = molecular target: T2, Aspartate--tRNA(Asp/Asn) ligase (Mycobacterium tuberculosis (strain ATCC 25618 / H37Rv)) (UniProt P9WFW3); assay: Assay for Asp RNA synthetase-1 from Mycobacterium tuberculosis; assay type: functional; conditions: 30 µM; further: in the data most compounds retested in dose-response had high values
T2 sequence (whole entry): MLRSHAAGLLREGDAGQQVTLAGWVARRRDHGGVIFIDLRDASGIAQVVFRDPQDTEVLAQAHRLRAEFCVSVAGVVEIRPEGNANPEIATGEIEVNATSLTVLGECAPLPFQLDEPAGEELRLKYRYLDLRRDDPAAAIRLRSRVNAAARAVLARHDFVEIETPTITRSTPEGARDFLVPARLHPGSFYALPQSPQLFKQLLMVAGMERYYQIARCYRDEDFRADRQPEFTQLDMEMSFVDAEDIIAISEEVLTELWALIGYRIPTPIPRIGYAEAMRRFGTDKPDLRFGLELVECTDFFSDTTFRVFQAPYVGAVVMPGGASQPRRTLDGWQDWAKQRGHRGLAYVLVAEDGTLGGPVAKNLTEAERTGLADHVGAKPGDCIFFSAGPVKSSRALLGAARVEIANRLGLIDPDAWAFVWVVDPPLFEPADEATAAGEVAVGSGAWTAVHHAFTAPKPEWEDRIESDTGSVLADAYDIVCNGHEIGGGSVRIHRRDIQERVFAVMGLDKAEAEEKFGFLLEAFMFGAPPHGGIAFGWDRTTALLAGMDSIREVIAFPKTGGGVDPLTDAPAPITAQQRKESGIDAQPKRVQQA

[4] = molecular target: AMP-activated protein kinase, AMPK (Homo sapiens) (UniProt P54646+O43741+P54619+Q9UGJ0+Q9Y478+Q13131+Q9UGI9); assay: AMP-dependent Kinase enzyme assay. An in vitro enzyme assay that detects ADP turnover that is directly proportional to AMPK activity. This uses naive AMPK that is activated during the assay with MK-8722; assay type: functional; conditions: 30 µM
[5] = molecular target: Sialic acid-binding Ig-like lectin 9 (Homo sapiens) (UniProt Q9Y336); assay: Hs-Siglec9 ALPHAscreen SOP 20170721; conditions: 10 µM
[6] = test system: Trypanosoma cruzi; assay: Trypanosoma cruzi phosphomannomutase and mannose-1-phosphate guanylyltransferase assay; assay type: functional; conditions: 10 µM
[7] = molecular target: T3, Arginase-2, mitochondrial (Homo sapiens) (UniProt P78540); assay: in vitro enzyme assay to detect the production of urea directly proportional to the activity of Arginase II; assay type: functional; conditions: 33.3 µM; further: in the data most compounds retested in dose-response had high values
T3 sequence (whole entry): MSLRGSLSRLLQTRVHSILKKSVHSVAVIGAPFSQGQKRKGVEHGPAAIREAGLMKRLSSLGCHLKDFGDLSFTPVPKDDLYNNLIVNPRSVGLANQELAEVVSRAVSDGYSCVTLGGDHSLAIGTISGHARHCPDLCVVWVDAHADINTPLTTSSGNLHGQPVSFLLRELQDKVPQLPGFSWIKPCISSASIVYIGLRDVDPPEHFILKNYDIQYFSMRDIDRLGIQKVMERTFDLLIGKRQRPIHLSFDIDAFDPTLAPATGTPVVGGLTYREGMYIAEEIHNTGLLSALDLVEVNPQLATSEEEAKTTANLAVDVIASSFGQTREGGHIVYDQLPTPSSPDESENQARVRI

[8] = molecular target: T4, Proteasome subunit beta (Trypanosoma cruzi) (UniProt O96673); assay: Trypanosoma cruzi proteasome chymotrypsin-like activity (TcProtChymo) assay.; further: in the data most compounds retested in dose-response had high values; assay type: functional; conditions: 9.37 µM
T4 sequence (whole entry): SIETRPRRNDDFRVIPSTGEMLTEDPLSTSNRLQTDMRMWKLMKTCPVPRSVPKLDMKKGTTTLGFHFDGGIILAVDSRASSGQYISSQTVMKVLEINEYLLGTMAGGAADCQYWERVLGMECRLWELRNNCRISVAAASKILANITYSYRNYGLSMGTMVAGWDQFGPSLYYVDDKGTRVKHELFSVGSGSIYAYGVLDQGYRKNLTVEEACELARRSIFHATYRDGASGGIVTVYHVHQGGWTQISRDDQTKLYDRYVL

[9] = species: Homo sapiens; assay: To identify inhibition of the IFN signalling (Jak-Stat) pathway via expression of an eGFP reporter gene under the control of an IFN-stimulated response element (ISRE) containing MxA promoter.; assay type: functional; conditions: 30 µM
[10] = molecular target: Shiga toxin 2 (Escherichia coli O157:H7) (UniProt P09385+P09386); assay: E. coli 0.157:H7 Shiga Toxin SOP - stx2 screening assay; assay type: functional; conditions: 30 µM
[11] = molecular target: T5, Tyrosyl-tRNA synthetase, putative (Trypanosoma cruzi (strain CL Brener)) (UniProt Q4DSP6); assay: Trypanosoma cruzi tyrosyl tRNA synthetase (TcYRS) _High Tyrosine SOP; assay type: functional; conditions: 30 µM; further: in the data most compounds retested in dose-response had high values
T5 sequence (whole entry): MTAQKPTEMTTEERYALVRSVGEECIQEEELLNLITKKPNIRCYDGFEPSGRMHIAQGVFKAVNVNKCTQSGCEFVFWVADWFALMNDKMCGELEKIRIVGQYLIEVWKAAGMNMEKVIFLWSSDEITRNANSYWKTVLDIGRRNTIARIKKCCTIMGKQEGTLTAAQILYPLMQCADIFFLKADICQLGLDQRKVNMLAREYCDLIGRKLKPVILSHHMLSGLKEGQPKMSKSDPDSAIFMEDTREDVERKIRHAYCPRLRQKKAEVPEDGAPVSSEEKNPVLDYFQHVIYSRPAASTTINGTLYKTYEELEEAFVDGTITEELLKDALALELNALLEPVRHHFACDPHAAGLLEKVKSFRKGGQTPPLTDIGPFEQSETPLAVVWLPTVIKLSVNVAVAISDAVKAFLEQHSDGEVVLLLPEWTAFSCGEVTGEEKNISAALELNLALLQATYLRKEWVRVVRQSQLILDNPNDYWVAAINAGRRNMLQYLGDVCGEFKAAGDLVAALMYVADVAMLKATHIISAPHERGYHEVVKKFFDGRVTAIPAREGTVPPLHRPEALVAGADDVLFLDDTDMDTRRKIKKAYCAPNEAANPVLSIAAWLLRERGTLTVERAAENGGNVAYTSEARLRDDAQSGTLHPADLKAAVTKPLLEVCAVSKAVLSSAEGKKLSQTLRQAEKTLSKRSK

[12] = molecular target: T5, Tyrosyl-tRNA synthetase, putative (Trypanosoma cruzi (strain CL Brener)); assay: Trypanosoma cruzi tyrosyl tRNA synthetase (TcYRS) SOP; assay type: functional; conditions: 30 µM
[13] = molecular target: Chromo domain-containing protein 1 (Saccharomyces cerevisiae (strain ATCC 204508 / S288c) (Baker's yeast)) (UniProt P32657); assay: ScCHD-1 Enzyme Inhibition Assay; assay type: functional; conditions: 30 µM; further: in the data most compounds retested in dose-response had high values
Sequence of Chromo domain-containing protein 1 (Saccharomyces cerevisiae (strain ATCC 204508 / S288c) (Baker's yeast)) (P32657 whole entry, the tested form may be a part): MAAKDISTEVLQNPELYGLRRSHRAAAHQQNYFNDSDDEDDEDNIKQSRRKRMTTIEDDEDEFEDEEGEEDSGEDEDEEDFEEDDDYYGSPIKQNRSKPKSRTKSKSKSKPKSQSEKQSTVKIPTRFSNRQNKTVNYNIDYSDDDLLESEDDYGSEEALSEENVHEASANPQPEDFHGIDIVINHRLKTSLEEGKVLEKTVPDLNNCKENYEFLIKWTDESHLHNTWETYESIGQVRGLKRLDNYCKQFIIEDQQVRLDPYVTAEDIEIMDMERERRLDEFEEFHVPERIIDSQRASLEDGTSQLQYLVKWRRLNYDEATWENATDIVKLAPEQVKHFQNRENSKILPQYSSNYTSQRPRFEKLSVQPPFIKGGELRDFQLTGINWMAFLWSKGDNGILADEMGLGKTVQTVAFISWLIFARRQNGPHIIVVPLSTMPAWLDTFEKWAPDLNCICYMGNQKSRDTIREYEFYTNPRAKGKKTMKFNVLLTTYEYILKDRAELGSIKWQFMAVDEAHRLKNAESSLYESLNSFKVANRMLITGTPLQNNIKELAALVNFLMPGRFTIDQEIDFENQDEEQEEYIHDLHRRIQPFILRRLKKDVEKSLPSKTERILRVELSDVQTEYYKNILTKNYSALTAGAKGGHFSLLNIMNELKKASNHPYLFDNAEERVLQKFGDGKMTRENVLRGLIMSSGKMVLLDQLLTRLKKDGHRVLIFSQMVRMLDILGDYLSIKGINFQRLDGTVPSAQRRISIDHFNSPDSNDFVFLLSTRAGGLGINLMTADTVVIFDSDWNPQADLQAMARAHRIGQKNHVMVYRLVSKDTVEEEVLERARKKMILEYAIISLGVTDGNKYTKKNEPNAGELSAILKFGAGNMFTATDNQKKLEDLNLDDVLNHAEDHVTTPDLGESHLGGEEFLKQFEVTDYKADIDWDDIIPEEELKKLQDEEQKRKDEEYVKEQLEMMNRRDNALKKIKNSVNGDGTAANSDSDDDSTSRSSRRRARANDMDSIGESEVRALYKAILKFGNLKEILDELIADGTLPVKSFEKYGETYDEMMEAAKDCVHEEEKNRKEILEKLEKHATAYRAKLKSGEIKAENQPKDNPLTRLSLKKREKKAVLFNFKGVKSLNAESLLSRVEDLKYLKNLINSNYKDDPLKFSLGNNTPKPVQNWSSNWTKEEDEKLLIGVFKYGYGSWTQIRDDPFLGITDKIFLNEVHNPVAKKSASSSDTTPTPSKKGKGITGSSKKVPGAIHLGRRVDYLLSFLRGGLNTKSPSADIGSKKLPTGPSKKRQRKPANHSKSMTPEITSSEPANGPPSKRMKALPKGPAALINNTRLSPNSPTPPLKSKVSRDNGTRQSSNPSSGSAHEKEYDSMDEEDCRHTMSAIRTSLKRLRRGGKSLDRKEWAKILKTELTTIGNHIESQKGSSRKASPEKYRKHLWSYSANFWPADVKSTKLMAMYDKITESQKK

Sequence of Protein translocase subunit SecA (Escherichia coli (strain K12)) (P10408 whole entry): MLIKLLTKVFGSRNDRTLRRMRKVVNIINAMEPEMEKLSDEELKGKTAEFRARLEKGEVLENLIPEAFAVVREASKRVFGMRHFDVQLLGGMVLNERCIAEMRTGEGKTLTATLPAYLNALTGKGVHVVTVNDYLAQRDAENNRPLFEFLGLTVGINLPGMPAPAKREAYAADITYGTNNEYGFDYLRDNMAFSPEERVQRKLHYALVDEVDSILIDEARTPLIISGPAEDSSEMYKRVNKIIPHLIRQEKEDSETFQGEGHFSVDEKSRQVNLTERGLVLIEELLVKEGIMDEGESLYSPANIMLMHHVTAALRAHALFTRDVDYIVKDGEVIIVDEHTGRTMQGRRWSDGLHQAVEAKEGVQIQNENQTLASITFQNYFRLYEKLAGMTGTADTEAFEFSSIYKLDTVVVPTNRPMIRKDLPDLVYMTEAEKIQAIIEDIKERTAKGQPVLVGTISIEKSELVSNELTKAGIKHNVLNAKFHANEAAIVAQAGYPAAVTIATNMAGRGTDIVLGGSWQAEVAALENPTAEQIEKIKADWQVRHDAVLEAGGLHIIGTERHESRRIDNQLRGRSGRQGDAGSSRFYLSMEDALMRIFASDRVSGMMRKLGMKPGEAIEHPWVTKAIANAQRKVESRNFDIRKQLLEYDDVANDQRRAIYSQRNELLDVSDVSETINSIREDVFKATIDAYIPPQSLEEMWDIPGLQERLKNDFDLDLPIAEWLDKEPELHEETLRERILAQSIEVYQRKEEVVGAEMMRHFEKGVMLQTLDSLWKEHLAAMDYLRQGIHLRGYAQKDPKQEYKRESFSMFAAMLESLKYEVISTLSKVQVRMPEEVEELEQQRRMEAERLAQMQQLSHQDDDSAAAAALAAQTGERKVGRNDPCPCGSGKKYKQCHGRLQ
Sequence of Sialic acid-binding Ig-like lectin 9 (Homo sapiens) (Q9Y336 whole entry): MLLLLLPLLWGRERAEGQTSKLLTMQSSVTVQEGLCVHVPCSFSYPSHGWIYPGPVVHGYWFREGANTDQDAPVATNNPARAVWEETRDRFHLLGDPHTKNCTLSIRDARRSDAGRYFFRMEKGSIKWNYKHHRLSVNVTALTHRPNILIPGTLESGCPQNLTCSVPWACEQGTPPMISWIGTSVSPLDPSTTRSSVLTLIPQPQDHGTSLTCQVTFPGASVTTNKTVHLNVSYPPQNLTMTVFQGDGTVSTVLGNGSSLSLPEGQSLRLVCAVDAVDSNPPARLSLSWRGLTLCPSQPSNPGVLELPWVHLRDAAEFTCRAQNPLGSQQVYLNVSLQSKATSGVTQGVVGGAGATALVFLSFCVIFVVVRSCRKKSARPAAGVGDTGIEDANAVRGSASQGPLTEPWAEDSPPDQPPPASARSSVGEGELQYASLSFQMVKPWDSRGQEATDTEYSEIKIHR

Compound: Cc1cccc(C(=O)N2C[C@@H]3OCCN(C(C)C)[C@@H]3C2)n1
- Percent Effect [1]: -0.342%
- Percent Effect [2]: 0%
- Percent Effect [3]: 2.88%
- Percent Effect [4]: 1.78%
- Percent Effect [5]: 5.46%
- Percent Effect [6]: 1.74%
- Percent Effect [7]: -50%
- Percent Effect [8]: 5.81%
- Percent Effect [9]: -20.9%
- Percent Effect [10]: -1.16%
- Percent Effect [11]: -26%
- Percent Effect [12]: 2.5%
- Percent Effect [13]: 0.0349%

Compound: c1ccc(OC[C@@H]2CCC[C@@]23CNCCO3)nc1
- Percent Effect [1]: -2.73%
- Percent Effect [2]: 5.41%
- Percent Effect [3]: 9.49%
- Percent Effect [4]: 130%
- Percent Effect [5]: -8.96%
- Percent Effect [6]: -4.79%
- Percent Effect [7]: -7.33%
- Percent Effect [8]: 17.9%
- Percent Effect [9]: 24.8%
- Percent Effect [10]: -5.1%
- Percent Effect [11]: 1.08%
- Percent Effect [12]: 2.56%
- Percent Effect [13]: -0.951%

Compound: O=C1CC2(CCN(CC3CC3)C2)CN1c1cccnc1 (stereo unspecified)
- Percent Effect [1]: -0.0321%
- Percent Effect [2]: 8.11%
- Percent Effect [3]: 1.57%
- Percent Effect [4]: -3.31%
- Percent Effect [5]: 8.46%
- Percent Effect [6]: -5.18%
- Percent Effect [7]: 7.2%
- Percent Effect [8]: 11.4%
- Percent Effect [9]: -22.5%
- Percent Effect [10]: -25.7%
- Percent Effect [11]: 10.8%
- Percent Effect [12]: 11.1%
- Percent Effect [13]: -7.21%

Compound: c1ccc(OC[C@]23COC[C@H]2CN(Cc2ccoc2)C3)nc1
- Percent Effect [1]: -3.19%
- Percent Effect [2]: 10.7%
- Percent Effect [3]: -2.04%
- Percent Effect [4]: -1.7%
- Percent Effect [5]: 1.05%
- Percent Effect [6]: 4.05%
- Percent Effect [7]: -57.9%
- Percent Effect [8]: 12.1%
- Percent Effect [9]: -8.07%
- Percent Effect [10]: -23.7%
- Percent Effect [11]: 3.12%
- Percent Effect [12]: 17.5%
- Percent Effect [13]: -6.62%

Compound: O=C(Cc1cccs1)N1C[C@@H]2OCCN(CC3CCCC3)[C@@H]2C1
- Percent Effect [1]: -3.05%
- Percent Effect [2]: 11%
- Percent Effect [3]: -2.94%
- Percent Effect [4]: -0.507%
- Percent Effect [5]: 19.2%
- Percent Effect [6]: 1.59%
- Percent Effect [7]: -6.79%
- Percent Effect [8]: 4.37%
- Percent Effect [9]: -10.9%
- Percent Effect [10]: 13.2%
- Percent Effect [11]: 4.17%
- Percent Effect [12]: 6.17%
- Percent Effect [13]: -1.65%

Compound: Cc1n[nH]c2c1C(c1ccc(O)c(Cl)c1)SCC(=O)N2 (stereo unspecified)
- Percent Effect [1]: -3.6%
- Percent Effect [2]: 4%
- Percent Effect [3]: -0.755%
- Percent Effect [4]: 21.6%
- Percent Effect [5]: 4.97%
- Percent Effect [6]: -3.73%
- Percent Effect [7]: -6.16%
- Percent Effect [8]: 5.18%
- Percent Effect [9]: 10.7%
- Percent Effect [10]: -29.6%
- Percent Effect [11]: 9.52%
- Percent Effect [12]: 15.4%
- Percent Effect [13]: -4.99%

Compound: c1cnc(N2CCCC3(CCN(Cc4ccncc4)C3)C2)nc1 (stereo unspecified)
- Percent Effect [1]: -2.54%
- Percent Effect [2]: 8.11%
- Percent Effect [3]: 4.42%
- Percent Effect [4]: 2.74%
- Percent Effect [5]: -7%
- Percent Effect [6]: -1.66%
- Percent Effect [7]: -6.69%
- Percent Effect [8]: 24.7%
- Percent Effect [9]: -1.82%
- Percent Effect [10]: 1.1%
- Percent Effect [11]: 1.08%
- Percent Effect [12]: 15.4%
- Percent Effect [13]: -3.48%
